FLuc inh – inhibitors of firefly (Photinus pyralis) luciferase; actives 2.5% (n = 76,000); P08659; Potency, µM (series often up to 115 µM), hits mostly inhibitors; purified P. pyralis luciferase, luminescence, biochemical; also: nearly all actives have a fitted effect of over 65% in size
Target sequence (P08659 whole entry, looked up): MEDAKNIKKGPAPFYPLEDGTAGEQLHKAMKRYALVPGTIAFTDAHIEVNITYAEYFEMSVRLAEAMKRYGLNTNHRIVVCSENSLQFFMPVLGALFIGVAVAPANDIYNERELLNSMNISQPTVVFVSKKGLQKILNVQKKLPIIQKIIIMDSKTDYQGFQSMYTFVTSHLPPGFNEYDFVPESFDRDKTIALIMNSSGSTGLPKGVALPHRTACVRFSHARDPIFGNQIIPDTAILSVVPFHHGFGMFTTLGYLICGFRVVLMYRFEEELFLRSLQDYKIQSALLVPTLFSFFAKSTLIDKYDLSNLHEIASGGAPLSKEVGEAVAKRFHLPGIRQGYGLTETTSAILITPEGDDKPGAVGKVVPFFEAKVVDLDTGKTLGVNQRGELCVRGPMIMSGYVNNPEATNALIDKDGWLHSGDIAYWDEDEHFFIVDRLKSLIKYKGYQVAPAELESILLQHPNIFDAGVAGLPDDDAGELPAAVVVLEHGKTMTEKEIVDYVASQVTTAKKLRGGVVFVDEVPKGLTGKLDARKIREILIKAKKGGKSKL
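Biochemical qHTS: compound (6-point titration) added to 10uM D-luciferin plus 10uM ATP in Tris acetate pH 7.5 buffer with Mg, Tween-20 and BSA, then purified enzyme at 10nM; light output imaged.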
hNpr1 antagonist – blocks ANP-stimulated signaling of human Npr1 receptor | HEK293 hNpr1 GloSensor cGMP, ANP-stimulated luminescence | Potency, µM (doses to about 46.3 µM), hits mostly inhibitors | actives 1.6% (n = 76,000); calls by dose curve; also: nearly all actives have a fitted effect of over 60% in size
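HEK293 cells stably expressing human Npr1 and cGMP GloSensor pGS-40F, loaded 2 h with 2% GloSensor reagent, given compound 30 min at room temperature. Luminescence read before and 20 min after 0.1 nM hNppA.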
NIH3T3 tox – cytotoxic compounds in NIH 3T3 cells; Potency, µM (titrated, usually from 96.7 µM), most hits filed as inhibitors; actives 4.3% (n = 94,000); NIH 3T3 viability, CellTiter-Glo ATP luminescence, 48-72 h; also: nearly all actives have a fitted effect of over 55% in size
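Cytotoxicity was measured by CellTiter-Glo ATP luminescence after 48 or 72 h compound exposure at 37 °C. Mouse NIH 3T3 fibroblasts were seeded at 400 cells/well and dosed by 23 nL pin transfer.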
GPT2 inhibitor – blocks human glutamate pyruvate transaminase 2 | actives 0.25% (n = 100,000) | Potency, µM (doses to about 57.7 µM), hits mostly inhibitors | Q8TD30 | Recombinant GPT2, coupled pyruvate oxidase/HRP Amplex Red fluorescence; also: nearly all actives have a fitted effect of over 60% in size
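Recombinant GPT2 (10ng/uL) with 250uM a-KG and 2mM L-alanine, 30 min at room temperature, in HEPES pH 7.5 buffer. Pyruvate detected by pyruvate oxidase/HRP/Amplex Red fluorescence after 30 min in the dark; AOA (50uM) as positive control.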
HEK293 tox – cytotoxic compounds in HEK 293 cells | HEK 293 viability, ATP luminescence (CellTiter-Glo), 48-72 h | Potency, µM (top dose mostly 115 µM), most hits filed as inhibitors | actives 6.6% (n = 94,000) | AID 1345083; also: nearly all actives have a fitted effect of over 60% in size
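Viability of HEK 293 cells, plated at 250 cells/well, was judged by cellular ATP after compound treatment for 48 or 72 hr. Luminescence was imaged 10 min after CellTiter-Glo addition at room temperature.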
Hits are given with their value; - = inactive; ? = inconclusive; . = not tested or not shown; ! = not active in a repeat; [ ] = dose if it differs, or a comment. An excerpt weighted towards active compounds, which were near 10% of everything screened. Unless noted, calls follow the shape of the dose curve; as a rule, active = well fitted curve in the direction sought with a large enough effect; inconclusive = small, poorly fitted or top-dose-only effect, or another doubt; inactive = no such curve, though single readings can be large; an effect the other way counts as inactive or inconclusive.

SMILES | FLuc inh | hNpr1 antagonist | NIH3T3 tox | GPT2 inhibitor | HEK293 tox
COc1ccccc1-c1ccc(NCC2CCCN(C(=O)C3CC3)C2)nn1 (stereo not given) | ? | - | - | - | -
CC(C)n1cc(-c2cc(C(=O)N(C)Cc3cccnc3)c3cc(F)ccc3n2)cn1 | 35.5µM | - | - | -[11.5 µM] | ?
Cc1nn(-c2ccccc2)c2c1C(C(C)C)N(C1CCN(C(=O)c3ccccn3)C1)C2=O (stereo not given) | . | . | - | . | 45µM
Cc1noc2c(NCc3cccnc3)cc(-c3ccc(F)cc3)nc12 | - | - | ? | - | ?
CCN1CCN(C(=O)CC2CCCN(c3cnn(CC)c(=O)c3)C2)CC1 (stereo not given) | - | - | - | - | -
CC(c1cccs1)N(C)Cc1cccc2ccccc12 (stereo not given) | ? | - | ? | - | 112µM
Cc1nonc1CN1CCN(c2cc(C3CC(N)C3)nc(N)n2)CC1 (stereo not given) | - | - | - | - | -
O=C(CCc1ccnc(N2CCOCC2)c1)NCCN1CCc2ccccc2C1 | - | - | - | - | -
CC(NC(=O)CCc1conc1-c1ccccc1)c1ccc(F)cc1 (stereo not given) | 18µM | - | - | - | ?
COc1ccc(C(=O)N2CCC3(CC2)OC(=O)N(Cc2cccnc2)C3(C)c2ccccc2)cn1 (stereo not given) | - | - | 39.8µM | - | -
Cc1ccc(Cn2c(C3CCN(C(=O)c4cc(C)cc(C)c4)CC3)n[nH]c2=O)cc1 | - | - | - | - | ?
COc1ccc(OCC2CN(Cc3cccs3)[S+](=O)([O-])c3cnccc3O2)cc1 (stereo not given) | . | . | - | - | ?
Cn1ncc2c(C(=O)NCCc3ccccc3)cc(C(C)(C)C)nc21 | . | . | ? | - | ?
C=CCN1C[C@H]2COc3cc(OC)ccc3[C@H]2N(C(=O)c2ccc(C)cc2)CCC1=O | . | . | ? | . | -
Cc1c(-c2ccccc2F)[nH]c2ccc(CNC(=O)CCn3cnnc3)cc12 | ? | - | ? | - | -
COc1cc(F)ccc1-c1cnc2n[nH]c(-c3sccc3C)c2n1 | - | - | ? | - | 45µM
COc1cccc(CNC(=O)C2CCN(c3nccc(Nc4ccccc4OC)n3)CC2)c1 | . | . | 39.8µM | - | ?
COCCNC(=O)[C@@H](C)C1CC[C@@]2(C)Cc3sc(NC(=O)CN(C)C)nc3[C@@H](C)[C@@H]2[C@H]1O (stereo not given in full) | 20µM | - | - | - | -
Cc1ccc(-c2cc3c(nc2-c2ccccc2)nc(C(=O)NCCN(C)C)n3C)cc1 | - | - | 11µM | ? | 40µM
CC1(C)[C@H]2CC[C@@H](CNC(=O)c3cncc(Br)c3)[C@@H]1C2 | - | - | ? | - | 79µM
CC(CCc1ccccc1)Nc1ncnc2c1CN(C1CCNC1)C(=O)CN2C (stereo not given) | . | . | - | - | -
CN(C)CCNc1cc(-c2ccc3ccccc3n2)c2cc[nH]c2n1 | - | - | ? | -[11.5 µM] | 40µM
COc1cccc(N2CCN(C(=O)c3ccc(N4CC5CC(C4)[C@H]4CCCC(=O)N4C5)nc3)CC2)c1 (stereo not given in full) | - | - | - | - | -
Cc1oc(C2CCN(C(=O)CCC(=O)n3nc(C)c4ccccc43)CC2)nc1C(=O)N1CCCC1 | . | . | ? | - | ?
COCCC(=O)N1CCCCCNC(=O)[C@@H]2CCCC[C@@H]21 | - | - | - | - | -
SMILES | FLuc inh | hNpr1 antagonist | NIH3T3 tox | GPT2 inhibitor | HEK293 tox
O=C(C1CCCC1)N1CC2(CCN(CC3CC3)CC2)Cc2ccccc21 | . | . | ? | - | ?
O=C(Nc1ccc(F)c(Cl)c1)c1cnc(-c2ccccc2)nc1-c1ccncc1 | - | ? | 25.1µM | - | 35.5µM
O=C1c2cnc(-c3cc(F)cc(F)c3)nc2OCCN1Cc1ccccc1 | 44.7µM | - | ? | - | ?
COc1ccccc1-c1ccc2ncc(Nc3cccc(N[S+](C)(=O)[O-])c3)n2n1 | - | - | ? | - | 63µM
COCCn1c(CO)nnc1C1CC(NC(=O)C2(C)CCCC2)C1 (stereo not given) | - | - | - | -[11.5 µM] | -
O=C(C1CCCN(Cc2cccc(-c3ccsc3)c2)C1)N1CCN(Cc2ccccc2)CC1 (stereo not given) | . | . | 39.8µM | . | 39.8µM
CCOc1ccccc1C(=O)N1CCC(Cc2nc(-c3ccc(F)cc3)no2)CC1 | - | ? | ? | - | ?
CCN(C)C(=O)CCc1c(C)nn(-c2cccc(C)c2)c1Oc1ccccc1 | - | - | 35µM | - | 40µM
O=C(CN1C(=O)CCC1=O)N1CCC(CCOc2ccccc2F)C1 (stereo not given) | - | ? | - | - | 44.7µM
Cc1nc(-c2ccccc2)n(Cc2cccc(C(F)(F)F)c2)c(=O)c1CCO | - | - | ? | - | 50µM
COCCOc1ncccc1-c1noc([C@@H]2CCCN2C(C)C)n1 | - | - | - | - | -
COc1ccc(Nc2ccc3c(n2)CN(Cc2ccccc2F)C(=O)CO3)cc1 | - | ? | ? | - | 63µM
O=C(Nc1ccon1)c1cnc2n[nH]c(-c3ccccc3)c2n1 | - | - | 32µM | - | ?
O=S(=O)(NCC1CCOCC1)c1ccccc1F | - | - | - | - | -
COc1cccc(-c2cc(C(=O)N3CCCCC3)c3cnn(C)c3n2)c1 | . | . | - | . | -
Cc1nn(-c2ccccc2)c2c1C(C)N(C1CCN(C(=O)c3ccc(Cl)nc3)CC1)C2=O (stereo not given) | . | . | 35µM | . | ?
CC1(C)CCCC2(C)C1C(OC(=O)/C=C/C=C/C=O)C=C1COC(=O)C12O (stereo not given) | . | . | . | - | .
COCCN1Cc2ccccc2N(CC(O)COc2ccccc2)CCC1=O (stereo not given) | . | . | - | . | ?
O=C(NCCOc1cccnc1)c1cn(Cc2cccc(C(F)(F)F)c2)nn1 | - | - | ? | - | 28µM
COc1ccccc1CNC(=O)[C@@H]1Cc2c[nH]c3cccc(c23)[C@H](CC(C)C)N1 | - | - | 28.2µM | - | 35.5µM
O=C(NCCCc1ccccc1)c1n[nH]c2c1CN(C(=O)c1ccc(Cl)cc1)CC2 | - | - | ? | - | ?
O=C(Nc1ccc(Cl)cc1)N1CCCN(c2ccc3nnc(-c4ccccc4)n3n2)CC1 | . | . | 28.2µM | . | ?
CNC(=O)CCn1ncc2cc(OCc3ccccc3-c3cc(Cl)ccc3OC)ccc21 | - | - | ? | ? | ?

Assay outcomes as filed in PubChem BioAssay.
